The source of these data is PubChem BioAssay AID802 (Columbia University Molecular Screening Center, 2007).

In all, about 95,000 compounds went through this assay and about 460 (0.48%) were called active.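 Rule for the calls: active = inhibition above the batch mean plus 3 SD, with images confirmed as a hit by eye (cut at about 37% in these data); inconclusive = inhibition above that limit but hit not confirmed in images; inactive = inhibition not above that limit.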 The full list was thinned out, with actives kept by preference.

One may read the inhibition as the relative decrease from the control value, in per cent.

A short description of the assay: blockers of endothelial VCAM-1 upregulation by TNFa – imaging, HUVEC, TNFa stimulus, immunofluorescence, primary screen (AID 802).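 Note: 0% = TNF-stimulated DMSO wells and 100% = unstimulated control wells.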 Particulars: HUVEC TNFa-induced VCAM-1 immunofluorescence, high-content imaging; at 2 µM; hits give high values.
With `O=c1c([N+](=O)[O-])cc(C(F)(F)F)cn1Cc1cccc(Cl)c1`, the inhibition was 3.2% (inactive). The value for `COc1ccc(OC)c(/C=N/NC(=O)CSc2nnc(C)n2-c2ccccc2)c1` was 0.9% (inactive); that for `O=C(Cn1cnc2ccccc2c1=O)NCC1COc2ccccc2O1` (stereo unspecified) was 0.5% (inactive); that for `Nc1cc(=O)nc(SCc2ccccc2)n1Cc1ccco1` was 95% (active).

On to `c1ccc(-n2nnnc2NC2CCCCCC2)cc1`, for which the inhibition is -15.1% (inactive). Then `CCn1nccc1C(=O)Nc1ccc(Cl)c(Cl)c1`, with 2.3% (inactive); and `O=C(CSCc1ccccc1Cl)NNC(=O)c1ccccc1`, with 2.9% (inactive). The value for `O=C(CN1C(=O)C2C3C=CC(C3)C2C1=O)Nc1nc(-c2ccccn2)cs1` (stereo unspecified) was 11% (inactive); that for `O=S(=O)(NCc1cccnc1)c1ccc(Cl)nc1` was 0.2% (inactive); that for `Cc1cc(C)cc(OCC(=O)Nc2nc3ccc([N+](=O)[O-])cc3s2)c1` was 21.3% (inactive).

Turning to `O=C(O)CSc1nccn1-c1cccc(Cl)c1`, the inhibition was -15% (inactive). As to `O=C(NC(Nc1nc2ccc([N+](=O)[O-])cc2s1)(C(F)(F)F)C(F)(F)F)c1ccccc1`, the inhibition was 88.1% (active). Then `Cc1ccc(-c2csc(NC(=O)Cc3cccs3)n2)cc1C`, with 1.5% (inactive). In the case of `CCOC(=O)N1CCN(C(=O)COc2ccc(Cl)cc2C)CC1`, the inhibition was 92.1% (active). Then `CCC1(CC)NC(=O)N(CC(=O)OCC(=O)Nc2ccc(C(F)(F)F)cc2)C1=O`, with 9.5% (inactive).

Consider `CCn1c(SCC(=O)Nc2ccc(S(=O)(=O)Nc3onc(C)c3C)cc2)nnc1-c1ccccc1`, for which the inhibition was 6.4% (inactive). On to `Cc1ccc(-n2ncc3c(Nc4cccc(C(=O)O)c4)ncnc32)cc1`, for which the inhibition was -17% (inactive). Turning to `CC(CNC(=O)c1ccc(Br)o1)NC(=O)c1ccc(Br)o1` (stereo unspecified), the inhibition is -12.4% (inactive).

As for `NS(=O)(=O)c1cccnc1Nc1cccc(Cl)c1`, the inhibition is -4.5% (inactive). The value for `O=C(c1ccccc1)C(Cn1cncn1)C(Sc1ccccc1)c1ccccc1` (stereo unspecified) was 0.1% (inactive); that for `Cc1cc(NC(=O)CS(=O)(=O)c2cn(C)c3ccccc23)no1` was 28.9% (inactive); that for `O=C(O)c1cccnc1NC1CCCC1` was -5.2% (inactive). Then `COC(=O)c1ccc(S(=O)(=O)N2CCC(c3nc4ccccc4o3)CC2)cc1`, with -1.2% (inactive); and `Cc1ccc(F)cc1NC(=O)c1cccc(N(C)C)c1`, with -5.6% (inactive). Take `O=C1Cc2ccccc2Sc2ccc(Cl)cc21`: the inhibition is 10% (inactive). Turning to `S=C(NCc1cccs1)Nc1ccc(Cl)cc1`, the inhibition was -27.9% (inactive). Consider `Cc1cc(/C=N/NC(=O)CC2(C)OCCO2)c(C)n1-c1ccc(Cl)c(Cl)c1`, for which the inhibition was -7.1% (inactive). The value for `COc1ccc(CCN(Cc2cc3cccc(C)c3[nH]c2=O)C(=O)N2CCCC2)cc1OC` was 91.4% (active); that for `O=C(CN1CCSCC1)N/N=C/c1ccc(F)cc1` was -11.6% (inactive). Then `Cc1ccccc1NC(=S)Nc1cccc([N+](=O)[O-])c1`, with -16.9% (inactive); and `CCc1ccc(/C=N/NC(=O)c2ccc(OC3CCCC3)cc2)s1`, with -3.5% (inactive).
